According to PubChem BioAssay AID720597 (Broad Institute, 2013):
Measured potencies and affinities stand elsewhere. Active and inactive are the calls of the source.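 How the source made its calls: active means fitted half-maximal dose no more than twice the top valid tested dose, for compounds that lower signal; inconclusive means fit invalid, or curve flat with activity between -70 and -30; inactive means potency past limit, curve flat within ±30, or signal increasing.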

target: NAD-dependent protein deacylase sirtuin-5, mitochondrial (Homo sapiens) (UniProt Q9NXA8); assay: blockers of sirtuin-5 peptide desuccinylation – biochemical, fluorescence imaging, cherry-pick, set 6, dose response (AID 720597); details: Purified SirT5, succinyl-peptide-AMC/trypsin fluorescence; series mostly up to 15 µM;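 further: lower AMC signal can also come from blocking the trypsin step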
Sequence (Q9NXA8 whole entry, looked up): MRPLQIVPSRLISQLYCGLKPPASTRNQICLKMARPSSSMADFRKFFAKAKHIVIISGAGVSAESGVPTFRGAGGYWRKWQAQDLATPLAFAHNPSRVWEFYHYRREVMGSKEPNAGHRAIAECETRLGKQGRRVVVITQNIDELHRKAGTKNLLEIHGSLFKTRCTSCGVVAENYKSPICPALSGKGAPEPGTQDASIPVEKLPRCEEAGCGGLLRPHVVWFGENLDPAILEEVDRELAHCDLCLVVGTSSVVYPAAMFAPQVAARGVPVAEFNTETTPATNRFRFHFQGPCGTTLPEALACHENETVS

outcome, inactive:
COc1ccc(S(=O)(=O)N(C)C[C@H]2OCCCC[C@@H](C)Oc3ccc(NS(=O)(=O)c4ccc(F)cc4)cc3C(=O)N([C@H](C)CO)C[C@H]2C)cc1, O=C(C[C@H]1CC[C@H](NC(=O)C2CCC2)[C@H](CO)O1)NCc1ccccc1Cl, O=C(C[C@H]1C[C@@H]2c3cc(NC(=O)Nc4ccc(C(F)(F)F)cc4)ccc3O[C@@H]2[C@@H](CO)O1)NCc1ccc2c(c1)OCO2, Cc1ccc(S(=O)(=O)N(C)C[C@H]2OCCCC[C@H](C)Oc3ccc(NS(=O)(=O)c4ccccc4)cc3C(=O)N([C@H](C)CO)C[C@H]2C)cc1, C[C@@H]1CN([C@@H](C)CO)C(=O)c2cc(NS(=O)(=O)c3ccccc3)ccc2O[C@@H](C)CCCCO[C@@H]1CN(C)S(=O)(=O)c1ccc(F)cc1, Cc1noc(C)c1S(=O)(=O)N(C)C[C@H]1Oc2ccc(NC(=O)Cn3cnnn3)cc2CC(=O)N([C@H](C)CO)C[C@H]1C, C[C@H]1CN([C@@H](C)CO)C(=O)c2ccccc2-c2ccccc2CO[C@@H]1CN(C)C(=O)Nc1ccccc1C(F)(F)F, COc1ccc(S(=O)(=O)Nc2ccc3c(c2)C(=O)N([C@@H](C)CO)C[C@H](C)[C@@H](CN(C)Cc2ccc(Oc4ccccc4)cc2)O3)cc1, C[C@@H]1CN([C@@H](C)CO)S(=O)(=O)c2ccc(/C=C/c3ccccc3)cc2O[C@H]1CN(C)C(=O)c1ccc2c(c1)OCO2, COc1ccc(S(=O)(=O)Nc2ccc3c(c2)C(=O)N([C@@H](C)CO)C[C@H](C)[C@@H](CN(C)S(=O)(=O)c2ccccc2)OCCCC[C@@H](C)O3)cc1, COCCNC(=O)c1cc2c(c(-c3cccc(-c4cccc(F)c4)c3)n1)[C@H](CCO)N(S(=O)C(C)(C)C)C2 (some centres undefined), C[C@@H]1CN([C@H](C)CO)C(=O)c2cc(-c3cccc(F)c3)cnc2O[C@@H]1CN(C)C, Cc1ccc(NC(=O)C2CC(=O)n3ncnc3N2)cc1 (centres undefined), C[C@@H]1CN([C@H](C)CO)C(=O)c2cc(NS(=O)(=O)c3ccc(F)cc3)ccc2O[C@@H](C)CCCCO[C@@H]1CN(C)S(=O)(=O)c1ccc(Cl)cc1, O=S(=O)(N[C@@H]1CC[C@@H](CCn2cc(Cc3ccccc3)nn2)O[C@H]1CO)c1ccccc1F, CC(=O)NC[C@@H]1[C@@H](c2ccc(-c3ccccc3F)cc2)[C@@H](CO)N1CCC(F)(F)F, C[C@@H]1CN([C@@H](C)CO)C(=O)c2cc(C#CC3CCCCC3)cnc2O[C@H]1CN(C)S(=O)(=O)c1cccc(F)c1, CC(C)CC#Cc1ccc2c(c1)O[C@H](CN(C)C(=O)NC1CCCC1)[C@@H](C)CN([C@@H](C)CO)S2(=O)=O, C[C@H]1CN([C@@H](C)CO)S(=O)(=O)c2ccc(C#CC(C)(C)O)cc2O[C@H]1CN(C)Cc1ccc(-c2ccccc2)cc1, C[C@@H]1CN([C@@H](C)CO)C(=O)c2cccc(NC(=O)c3ccncc3)c2O[C@@H]1CN(C)S(C)(=O)=O, C[C@H]1CN([C@@H](C)CO)C(=O)c2cc(C#CCN(C)C)cnc2O[C@@H]1CN(C)Cc1ccncc1, O=C(NCC[C@H]1CC[C@H](NC(=O)C2CC2)[C@@H](CO)O1)c1cc(Cl)cc(Cl)c1, COc1ccc(S(=O)(=O)Nc2ccc3c(c2)C(=O)N([C@@H](C)CO)C[C@@H](C)[C@H](CN(C)Cc2ccc(Oc4ccccc4)cc2)O3)cc1, CCN1[C@H](C(=O)NCc2ccccc2)[C@@H](CO)[C@@H]2Cn3c(ccc(-c4ccncc4)c3=O)[C@@H]21, C[C@@H]1CN([C@H](C)CO)C(=O)Cc2cc(NS(=O)(=O)c3ccc(Cl)cc3)ccc2O[C@H]1CN(C)Cc1ccc(Oc2ccccc2)cc1, CCCN1C[C@H](C)[C@@H](OC)CN(C)C(=O)c2cc(NS(=O)(=O)c3ccccc3)ccc2OC[C@H]1C, C[C@@H]1CN([C@H](C)CO)C(=O)Cc2cc(NC(=O)Nc3ccc(F)cc3)ccc2O[C@H]1CN(C)C, C/C=C/c1ccc2c(c1)O[C@H](CN(C)Cc1cccc(F)c1)[C@H](C)CN([C@@H](C)CO)S2(=O)=O, C[C@@H]1CN([C@@H](C)CO)C(=O)c2cc(NS(=O)(=O)c3ccc(Cl)cc3)ccc2O[C@@H](C)CCCCO[C@@H]1CN(C)C(=O)Nc1ccc(C(F)(F)F)cc1
